Bioassay records deposited in PubChem BioAssay by several laboratories.
Sampled rows, rich in hits. Any-hit rate of the full collection: about 1.7%.
sEH activator: soluble epoxide hydrolase activators, primary screen, biochemical, human sEH | activation, % at 2 µM | AID 717, 2007 | Bifunctional epoxide hydrolase 2 (Homo sapiens), P34913 | purified human sEH enzymatic activity, activator screen | 91,000 tested, 0.04% active; in the data active = activation above about 37%
sEH inh: soluble epoxide hydrolase inhibitors, primary screen, biochemical, human sEH; Bifunctional epoxide hydrolase 2 (Homo sapiens), P34913; recombinant human sEH enzymatic activity assay; inhibition, % at 2 µM; 91,000 tested, 0.34% active; AID 707, 2007; in the data active = inhibition above about 80%
LYP act: LYP phosphatase activators, primary screen, biochemical, DiFMUP fluorescence, 2 µM | Tyrosine-protein phosphatase non-receptor type 22 (Homo sapiens), Q9Y2R2 | recombinant LYP; 0 = plate median, 100 = signal doubled | activation, % at 2 µM | 96,000 tested, 0.11% active;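 active = activation at 2 µM above a set limit, the mean plus 5 SD, cut at about 37% in these data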
Target sequence (Q9Y2R2 whole entry, looked up): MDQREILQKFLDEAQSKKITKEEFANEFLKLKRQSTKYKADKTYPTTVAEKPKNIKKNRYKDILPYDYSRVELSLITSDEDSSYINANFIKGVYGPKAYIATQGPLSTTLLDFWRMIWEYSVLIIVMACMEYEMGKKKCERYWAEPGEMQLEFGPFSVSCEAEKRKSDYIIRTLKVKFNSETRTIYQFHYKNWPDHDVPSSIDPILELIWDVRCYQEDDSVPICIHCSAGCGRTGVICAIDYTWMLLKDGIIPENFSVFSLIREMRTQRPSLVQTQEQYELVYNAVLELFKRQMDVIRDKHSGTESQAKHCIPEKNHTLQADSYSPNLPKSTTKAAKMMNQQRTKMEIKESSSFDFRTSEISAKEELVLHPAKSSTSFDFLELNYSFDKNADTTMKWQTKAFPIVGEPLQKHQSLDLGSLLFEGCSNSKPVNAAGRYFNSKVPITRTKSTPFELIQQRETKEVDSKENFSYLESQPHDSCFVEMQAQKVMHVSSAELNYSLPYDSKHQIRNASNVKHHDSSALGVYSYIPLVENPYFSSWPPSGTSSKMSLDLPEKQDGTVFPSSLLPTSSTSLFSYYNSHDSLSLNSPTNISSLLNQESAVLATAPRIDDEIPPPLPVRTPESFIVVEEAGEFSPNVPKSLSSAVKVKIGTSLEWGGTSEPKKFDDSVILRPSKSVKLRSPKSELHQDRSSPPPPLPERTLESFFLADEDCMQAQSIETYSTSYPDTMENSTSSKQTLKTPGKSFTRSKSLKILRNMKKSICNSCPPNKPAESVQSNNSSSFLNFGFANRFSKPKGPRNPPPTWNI
Measles CPE: compounds protecting cells from measles virus cytopathic effect, primary screen, measles RdRp inhibitor project, single point, MLSMR library, absorbance; Measles virus-infected cells, CPE protection; protection (pct of control), % at 4 µM; 140,000 tested, 1.5% active; in the data active = protection mostly above about 24%, no sharp cut-off; inactive = mostly below about 26%
PTPN22 inh 2: PTPN22 phosphatase inhibitors, primary screen, biochemical, DiFMUP fluorescence, 2 µM. inhibition, % at 2 µM. 96,000 tested, 0.21% active. AID 640, 2007. recombinant LYP catalytic domain. Tyrosine-protein phosphatase non-receptor type 22 (Homo sapiens), Q9Y2R2;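 active = inhibition at 2 µM at or above a set limit, the screen mean plus 3 SD, cut at about 24% in these data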
Of the large screens only hits and unclear results are named; the others gave an inactive call.

O=C(CSc1nnc(-c2cccc(S(=O)(=O)N3CCCCC3)c2)o1)NCCC1=CCCCC1	none (no result: sEH activator, sEH inh, LYP act, PTPN22 inh 2)
Cc1nc2ncnn2c(C)c1CCC(=O)NCCc1ccccc1	Measles CPE 100.4
CN1CCN(c2nc(-c3ccccc3)c3cc(Cl)ccc3n2)CC1	none (no result: sEH activator, sEH inh)
O=C1CN(c2nc(-c3ccccc3)c3cc(Cl)ccc3n2)c2ccccc2N1	Measles CPE 40 (no result: sEH activator, sEH inh, LYP act, PTPN22 inh 2)
O=C(COc1ccccc1)Nc1nc2ccccc2[nH]1	none
Cc1nc(SC2CC(=O)N(c3ccccc3)C2=O)nc2c1CCCC2 (stereo unspecified)	Measles CPE 74.6
CCN(CC(=O)NC(c1ccccc1)c1ccccc1)Cc1nc2ccccc2c(=O)[nH]1	Measles CPE 21
Fc1ccc(Nc2ccnc(Nc3ccc(F)cc3)n2)cc1	none (no result: sEH activator, sEH inh, LYP act, PTPN22 inh 2)
Cc1cc(C)c(-c2csc(NC(=O)c3n[nH]c(=O)c4ccccc34)n2)c(C)c1	Measles CPE 62.0 (no result: sEH activator, sEH inh, LYP act, PTPN22 inh 2)
Cc1ccc2c(Cl)cc(Cl)c(OCC(=O)NCc3ccco3)c2n1	PTPN22 inh 2 30
O=C(COC(=O)c1cc(-c2cccs2)nc2ccccc12)NCc1ccco1	none (no result: sEH activator, sEH inh)
CC(=O)c1ccc(N2CCN(C(=O)CCS(=O)(=O)c3ccc(C)cc3)CC2)cc1	Measles CPE 47.4 (no result: sEH activator, sEH inh, LYP act, PTPN22 inh 2)
O=C(O)c1ccccc1SCC(=O)N1CCCCC1	Measles CPE 40
COc1nccnc1NS(=O)(=O)c1ccc(NC(=S)NC(=O)c2ccc(F)cc2)cc1	Measles CPE 34.2 (no result: sEH activator, sEH inh, LYP act, PTPN22 inh 2)
COC(=O)c1ccc(CSc2nnc(-c3c[nH]c4ccccc34)n2C)o1	none (no result: sEH activator, sEH inh, LYP act, PTPN22 inh 2)
COc1ccc(-c2c(C)n([O-])c(C)c(-c3ccccc3)[n+]2=O)cc1OC	Measles CPE 88.9
O=C(NCCC1=CCCCC1)NC12CC3CC(CC(C3)C1)C2	sEH inh 97
O=C(NCCc1c[nH]c2ccccc12)C1CCC(Cn2c(=S)[nH]c3ccccc3c2=O)CC1 (stereo unspecified)	sEH inh 94.8
O=C1NC(c2ccccc2)=NC1(NS(=O)(=O)c1ccccc1)C(F)(F)F (stereo unspecified)	Measles CPE 41.0
C=CCn1c(SCC(=O)c2cccs2)nc2sc(C)c(C)c2c1=O	none
Cc1cccc(CCNC(=O)C2CCCN(S(=O)(=O)c3cccc4nsnc34)C2)c1 (stereo unspecified)	none (no result: sEH activator, sEH inh, LYP act, PTPN22 inh 2)
Cc1ccc(C(=O)COC(=O)CCc2nc3ccccc3[nH]c2=O)cc1C	none
Nn1cc(-c2ccccc2)nc1SCC(=O)N1CCN(S(=O)(=O)c2ccc(Cl)cc2)CC1	Measles CPE 22.7 (no result: sEH activator, sEH inh, LYP act, PTPN22 inh 2)
O=C(Cn1cnc2ccccc21)Nc1ccc(C(=O)O)cc1	PTPN22 inh 2 33
O=C(CSc1ccc2ccccc2c1)Nc1nc2ccccc2[nH]1	Measles CPE 42.5 (no result: sEH activator, sEH inh, LYP act, PTPN22 inh 2)
Cn1cc([N+](=O)[O-])c(C(=O)NCc2cc3cc(Cl)ccc3[nH]2)n1	none (no result: sEH activator, sEH inh, LYP act, PTPN22 inh 2)
Cc1c(C(=O)NCCCN2CCOCC2)oc2c1C1(CCC2)SCCS1	none (no result: sEH activator, sEH inh, LYP act, PTPN22 inh 2)
CCN(CC(=O)Nc1ccc(NC(C)=O)cc1)C(=O)/C=C/c1cccs1	Measles CPE 44.3 (no result: sEH activator, sEH inh, LYP act, PTPN22 inh 2)
O=C(COC(=O)C1CCN(S(=O)(=O)c2cccc3cccnc23)CC1)c1ccccc1	none (no result: sEH activator, sEH inh, LYP act, PTPN22 inh 2)
COc1ccc(S(=O)(=O)N2CCC(C(=O)NCC(c3cccs3)N(C)C)CC2)cc1 (stereo unspecified)	Measles CPE 52 (no result: sEH activator, sEH inh)
CN(C(=O)COc1ccccc1C(=O)NCCOc1ccccc1)c1ccccc1	none (no result: sEH activator, sEH inh, LYP act, PTPN22 inh 2)
Cc1ccc(N(CC(O)COCc2ccco2)S(=O)(=O)c2ccc(C)cc2)cc1 (stereo unspecified)	Measles CPE 46.4
Cc1nnc(SC2CC(=O)N(c3ccccc3)C2=O)s1 (stereo unspecified)	none
CCN(CC)C(=O)C(Sc1ccccc1)c1ccccc1 (stereo unspecified)	Measles CPE 61
C=CCn1c(SCC(=O)c2cc(C)n(CCOC)c2C)nc2sc(C)c(C)c2c1=O	Measles CPE 42
CC(C)=NNc1nc2sc3c(c2c(=O)[nH]1)CC(C)(C)OC3	none (no result: sEH activator, sEH inh, LYP act, PTPN22 inh 2)
CCNC(=O)COc1cc(C)c(Cl)c(C)c1	PTPN22 inh 2 25
CC12CCC(C(=O)N3CCN(C(c4ccccc4)c4ccccc4)CC3)(OC1=O)C2(C)C (stereo unspecified)	Measles CPE 34.2
COc1ccc(/C=N/NC(=O)c2nn(-c3ccccc3)c(=O)c3c(N)scc23)cc1	Measles CPE 51
CCOC(=O)CSc1nnc(-c2ccc(Cl)cc2Cl)o1	Measles CPE 41.7
C=CCn1c(SCC(=O)NC(=O)c2cccc([N+](=O)[O-])c2)nnc1-c1ccccc1F	none (no result: sEH activator, sEH inh, LYP act, PTPN22 inh 2)
